# VACV Venus inh = inhibitors of vaccinia virus (Venus reporter) | Vaccinia virus Venus reporter expression, fluorescence | Potency, µM (series often up to 36.5 µM), for the others: at the highest dose activity change, negative = inhibition, most hits filed as inhibitors | actives 0.46% (n = 330,000); calls by dose curve; tested in A549 cells; further: potency means the concentration at half of the fitted maximal effect; nearly all actives have a fitted effect of over 30% in size
# Vaccinia mCherry = inhibitors of vaccinia virus infection (mCherry reporter signal). Vaccinia virus mCherry reporter infection, fluorescence. Potency, µM (top dose mostly 36.5 µM), for inactives: at the top dose activity change, negative = inhibition, hits mostly inhibitors. actives 0.63% (n = 310,000). AID 720579; calls by dose curve; tested in A549 cells; further: potency means the concentration at half of the fitted maximal effect; nearly all actives have a fitted effect of over 35% in size
# HCV inh = HCV inhibition. actives 3.4% (n = 340,000). Potency, µM (highest dose often 41.8 µM), for the others: at the highest dose activity change, negative = inhibition, most hits filed as inhibitors. Huh7.5.1 HCVcc-Cre infection, luciferase reporter, 44 h; active means well fitted inhibition curve with a large enough effect; inconclusive means small, poorly fitted or top-dose-only effect, or another doubt; inactive means no such curve, though single readings can be large or run the other way; further: potency means the concentration at half of the fitted maximal effect
#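 Antiviral activity was scored by luciferase reporter output from cells infected with HCVcc-Cre (~0.5 moi) in presence of compound, 44 h infection period, cells seeded 1,000/well 4 h prior.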
# FMDV antiviral = blocks foot and mouth disease virus | FMDV antiviral cell-based qHTS | Potency, µM (series often up to 57.9 µM), inactives show at the highest dose activity change, negative = inhibition, hits mostly inhibitors | actives 1.2% (n = 410,000); calls by dose curve; tested in HEK293T cells; further: read-out not given here; potency means the concentration at half of the fitted maximal effect; nearly all actives have a fitted effect of over 45% in size
# HCMV inh = blocks human cytomegalovirus replication | activity change, negative = inhibition, % at 57.5 µM | HFF cells, HCMV-luciferase reporter, 72 h; active compounds read low | actives 4.5% (n = 410,000); in the data active means activity change below about -60%; inconclusive means no clear call, values can overlap the other calls; inactive means above about -39%
#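 Two-dose cell screen: HFF monolayers treated with compounds and infected with luciferase-expressing HCMV at 1 PFU/cell, 72 h at 37C, then lysed for luciferase measurement.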
# Starred values were filed as active, the others as inactive; i = inactive; ? = inconclusive; nt = no result shown; ! = not confirmed by another sample; [ ] = another dose, or the depositor's remark. Sampled rows, rich in hits. Any-hit rate of the full collection: about 7.3%. On the % scale 0 is the no-effect control and ±100 the full control effect.
SMILES,VACV Venus inh,Vaccinia mCherry,HCV inh,FMDV antiviral,HCMV inh
CCOC(=O)CCNC(=O)C1=CN2CCN(Cc3ccccc3C)C(=O)N=C2O1,nt,nt,nt,nt,6
C=CC[n+]1c(-c2ccc(OC)cc2)csc1NNC(=O)Nc1ccccc1,-23%,-25%,11µM*,nt,?
CCC(=O)N1CCN(c2ccccc2NC(=O)c2ccc([N+](=O)[O-])o2)CC1,-23%,?,?,-9%,-65*
NC[C@@H]1O[C@H](O[C@H]2[C@H](O)[C@H](O[C@H]3[C@@H](O)[C@H](N)C[C@H](N)[C@H]3O[C@H]3O[C@H](CN)[C@H](O)[C@H](O)[C@H]3N)O[C@@H]2CO)[C@@H](N)[C@@H](O)[C@@H]1O,nt,nt,nt,-15%[16.9 µM],nt
COc1ccc(CCNC(=O)c2cnn(-c3nccc(-c4ccco4)n3)c2C)cc1,-5%,-18%,nt,39%,nt
CC1CCN(C(=O)NC(=O)c2ccccc2)CC1,nt,nt,14%,2%,-14
CCOc1ccc(N(CC)S(=O)(=O)N2CCCC(C(=O)NCc3ccccc3OCC)C2)cc1 (configuration not stated),-12%,-17%,nt,-29%,-7
NC(=O)c1nn2c(C(F)(F)F)cc(-c3ccccc3)nc2c1Br,nt,nt,0.89µM*,-8%,-10
Cc1noc(C)c1-c1ccc2ncnc(N(C)Cc3ccco3)c2c1,-29%,-20%,nt,6%,nt
CCCCOc1ccc(-c2nonc2NC(=O)c2ccco2)cc1,-18%,-13%,nt,-12%,-12
CC(Oc1ccccc1)C(=O)Nc1nc(-c2ccncc2)cs1 (configuration not stated),nt,nt,3%,-1%,-19
CC(=O)NC(c1ccc(Cl)cc1Cl)c1ccc2cccnc2c1O (configuration not stated),nt,nt,5.6µM*,0%,-98*
COc1ccc(NC(=O)c2c(C)nn(Cc3ccccc3)c2Cl)cc1S(=O)(=O)N1CCOCC1,nt,nt,?,?,-72*
Cc1ccc(CN=c2c([N+](=O)[O-])nn(-c3ccc4c(c3)OCCO4)n2O)cc1,0%,-24%,?,0%,47
COc1ccc(-c2cc(=O)n(-c3nc4ccccc4[nH]3)[nH]2)cc1,nt,nt,?,12%,-90*
Cc1ccc(C2=CC(c3ccccc3F)n3c(nc4ccccc43)N2)cc1C (configuration not stated),11%,-3%,nt,-17%,-7
CN1C2CCC1/C(=C\c1ccccc1F)C(=O)/C2=C/c1ccccc1F,?,11µM*,-2%,-16%,-72*
Nc1ccc2c(c1)C(=O)c1cc(N)c(Cl)cc1-2,-27%,?,25µM*,27%,37
CC(C)CCn1cnc2c(cnn2-c2ccc(F)cc2)c1=O,-9%,nt,10µM*,11%,23
Nc1ccc2c(c1)C(=O)c1ccc(Cl)cc1-2,-10%,?,?,3%,16
CCC(=O)N1CCN(c2ccccc2NC(=O)Cc2ccccc2)CC1,-1%,nt,?,7%,-19
CCC(CC)C(=O)Nc1ccccc1C(=O)OCc1cc(=O)n2nc(C3CCCCC3)sc2n1,-29%,-29%,nt,-17%,0
CC(C)Cn1c(SCC(=O)N2CCN(S(=O)(=O)c3ccccc3)CC2)nc2ccccc21,-12%,-4%,?,nt,-68*
O=[N+]([O-])c1nn(-c2ccc3c(c2)OCCO3)n(O)c1=NCCCO,-26%,-26%,11µM*,28%,16
Fc1ccc(C(c2ccc(F)cc2)N2CCN(C/C=C/c3ccccc3)CC2)cc1,?,-10%,1.6µM*!,?,-37
O=S(=O)(c1ccc(Cl)cc1)c1cnc2ccccc2n1,-4%,-9%,?,25µM*,-32
O=C(COc1ccc(F)cc1)N1CCCCCCC1,-1%,i,15%,16%,33

# Screens as filed in PubChem.
